Values without a mark were called inactive. Results filed as inconclusive are left out. Activity calls are given as the source filed them. Calls follow the shape of the dose curve; as a rule, active = well fitted inhibition curve with a large enough effect; inconclusive = small, poorly fitted or top-dose-only effect; inactive = no such curve, though single readings can be large or run the other way.
Assay: qHTS assay for measurement of the activity of small molecule inhibitors on Zika virus induced Caspase-3 activity in human iPSC derived neural progenitor cells (hNPCs) (AID 1224857); also: % of control where 0% means no effect; nearly all actives have a fitted effect of over 65% in size
Details: hNPCs ZIKV-induced caspase-3/7, Caspase-Glo luminescence, 6 h; series mostly up to 45.7 µM; activity change, negative = inhibition: at the top concentration
Summary of the method: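 Pretreat hNPCs with compound 1 h; infect ZIKV 2 FFU/cell; 6 h 37 C, 5% CO2; Caspase-Glo 3/7, 30 min RT; luminescence; normalize to no-virus and virus-only wells.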

SMILES	activity change, negative = inhibition	outcome
O=C1N=C(O)CN1/N=C/c1ccc(-c2ccc([N+](=O)[O-])cc2)o1	-2.39%	–
Oc1cccc(O)c1	4.7%	–
OCCN1CCN(CCCN2c3ccccc3Sc3ccc(Cl)cc32)CC1	–	inactive
C[C@]12C[C@H](O)[C@H]3[C@@H](CCC4=CC(=O)CC[C@@]43C)[C@@H]1CC[C@@H]2C(=O)CO	–	inactive
CC(=O)O[C@@]12CO[C@@H]1C[C@H](O)[C@@]1(C)C(=O)[C@H](O)C3=C(C)[C@@H](OC(=O)[C@H](O)[C@@H](NC(=O)OC(C)(C)C)c4ccccc4)C[C@@](O)([C@@H](OC(=O)c4ccccc4)[C@H]21)C3(C)C	-0.715%	–
Nc1ccc(S(=O)(=O)Nc2nccs2)cc1	0.0628%	–
CCN(CC)CCCC(C)Nc1c2ccc(Cl)cc2nc2ccc(OC)cc12 (stereo not given)	233%	–
O=C(O)c1ccccn1	-5.42%	–
CC[C@@]1(c2ccccc2)NC(=O)N(C)C1=O	13.2%	–
CNCCC(Oc1ccc(C(F)(F)F)cc1)c1ccccc1 (stereo not given)	–	inactive
Cc1cc(O)cc2c1O[C@](C)(CCC[C@H](C)CCC[C@H](C)CCCC(C)C)CC2	1.05%	–
NCCNCCNCCN	1.15%	–
CCN(CC)CCSC(=O)C(c1ccccc1)c1ccccc1	-2.68%	–
CC(CN1c2ccccc2Sc2ccccc21)N(C)C (stereo not given)	–	inactive
OCC(CO)N[C@H]1C[C@](O)(CO)[C@@H](O)[C@H](O)[C@H]1O	26.8%	–
CC(C(O)c1ccc(O)cc1)N1CCC(Cc2ccccc2)CC1 (stereo not given)	–	inactive

Assay: qHTS assay for measurement of the activity of small molecule inhibitors on Zika virus induced Caspase-3 activity in human astrocytoma cells (AID 1224859);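 also: plate controls were ZIKV-infected untreated cells for no effect and uninfected cells for full effect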
Details: SNB-19 ZIKV-induced caspase-3/7, luminescence, 6 h; series mostly up to 45.7 µM; activity change, negative = inhibition: at the top concentration
Summary of the method: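 Human SNB-19 astrocytoma cells in RPMI 1640 with 10% FBS receive compound one hour ahead of Zika virus at 2 FFU/cell. After 6 h infection, caspase-3/7 activity is detected by Caspase-Glo luminescence.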

SMILES	activity change, negative = inhibition	outcome
O=S(=O)(O)c1cc(I)c(O)c2ncccc12	23.8%	–
CNCCCC1c2ccccc2C=Cc2ccccc21	–	inactive
CCN(CC)C(C)CN1c2ccccc2Sc2ccccc21 (stereo not given)	–	inactive
Oc1cn2c(n1)Nc1ccc(Cl)c(Cl)c1C2	1.05% [at 20.5 µM]	–
Cc1c(O)cccc1C(=O)N[C@@H](CSc1ccccc1)[C@H](O)CN1C[C@H]2CCCC[C@H]2C[C@H]1C(=O)NC(C)(C)C	-10.2%	–
O=C1c2c(O)cccc2Cc2cccc(O)c21	-1.42%	–
NC(=O)N/N=C/c1ccc([N+](=O)[O-])o1	–	inactive
Cc1ncc(COP(=O)(O)O)c(C=O)c1O	-8.93%	–
CN(C)CCCN1c2ccccc2Sc2ccc(Cl)cc21	–	inactive
OCc1cc(C(O)CNCCCCCCOCCCCc2ccccc2)ccc1O (stereo not given)	–	inactive
NC(=O)c1ncn([C@@H]2O[C@H](CO)[C@@H](O)[C@H]2O)n1	–	inactive
CC1=C(/C=C/C(C)=C/C=C/C(C)=C/C(=O)O)C(C)(C)CCC1	–	inactive
NC(=O)c1ncn([C@@H]2O[C@H](CO)[C@@H](O)[C@H]2O)c1N	4.45%	–
CC(C)(O)c1ccccc1CC[C@@H](SCC1(CC(=O)O)CC1)c1cccc(/C=C/c2ccc3ccc(Cl)cc3n2)c1	1.15%	–
CC(CN(C)C)CN1c2ccccc2CCc2ccccc21 (stereo not given)	–	inactive
Cn1cc[nH]c1=S	-0.358%	–
CO/N=C(\C(=O)N[C@@H]1C(=O)N2C(C(=O)O)=C(CSc3nc(=O)c(O)nn3C)CS[C@H]12)c1csc(N)n1	-4.33%	–

SMILES	activity change, negative = inhibition	outcome
C=Cc1c(C)c2cc3[nH]c(cc4nc(cc5nc(cc1[nH]2)C(C)=C5CCC(=O)O)C(CCC(=O)O)=C4C)c(C)c3C=C	–	inactive
O=C1N=C(O)CN1/N=C/c1ccc(-c2ccc([N+](=O)[O-])cc2)o1	–	inactive
Oc1cccc(O)c1	9.86%	–
OCCN1CCN(CCCN2c3ccccc3Sc3ccc(Cl)cc32)CC1	–	inactive
C[C@]12C[C@H](O)[C@H]3[C@@H](CCC4=CC(=O)CC[C@@]43C)[C@@H]1CC[C@@H]2C(=O)CO	–	inactive
CC(=O)O[C@@]12CO[C@@H]1C[C@H](O)[C@@]1(C)C(=O)[C@H](O)C3=C(C)[C@@H](OC(=O)[C@H](O)[C@@H](NC(=O)OC(C)(C)C)c4ccccc4)C[C@@](O)([C@@H](OC(=O)c4ccccc4)[C@H]21)C3(C)C	-6.21%	–
Nc1ccc(S(=O)(=O)Nc2nccs2)cc1	-4.48%	–
CCN(CC)CCCC(C)Nc1c2ccc(Cl)cc2nc2ccc(OC)cc12 (stereo not given)	-26%	–
O=C(O)c1ccccn1	-12.5%	–
CC[C@@]1(c2ccccc2)NC(=O)N(C)C1=O	-0.956%	–
CNCCC(Oc1ccc(C(F)(F)F)cc1)c1ccccc1 (stereo not given)	–	inactive
Cc1cc(O)cc2c1O[C@](C)(CCC[C@H](C)CCC[C@H](C)CCCC(C)C)CC2	-9.07%	–
NCCNCCNCCN	2.32%	–
CCN(CC)CCSC(=O)C(c1ccccc1)c1ccccc1	-10.1%	–
CC(CN1c2ccccc2Sc2ccccc21)N(C)C (stereo not given)	–	inactive
OCC(CO)N[C@H]1C[C@](O)(CO)[C@@H](O)[C@H](O)[C@H]1O	11.5%	–
CC(C(O)c1ccc(O)cc1)N1CCC(Cc2ccccc2)CC1 (stereo not given)	–	inactive
